From PubChem BioAssay
Hits are enriched below; roughly 21% of the tested compounds scored in any of these assays.
Pf growth 48h = inhibits P. falciparum growth in the first generation, 48 h. hit rate 5.9% among 310,000. Potency, µM (doses to about 28.7 µM), most hits filed as inhibitors. P. falciparum luciferase growth in erythrocytes, 48 h. AID 504832
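Luciferase-expressing P. falciparum in infected erythrocytes (2% hematocrit, 0.1% parasitemia final) in RPMI 1640/0.5% Albumax were exposed to compound for 48 hours at 37 C, 5% CO2; growth read as luminescence.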
Shiga inhibitor = blocks Shiga toxin action in Vero cells; inhibition, % at 38.7 µM; hit rate 9.2% among 290,000; Vero cells, Shiga toxin protein synthesis inhibition reporter; in the data active means inhibition mostly above about 28%, no sharp cut-off; inactive means mostly below about 43%
CHX counter = affects cycloheximide protein synthesis inhibition readout, counter-screen. cell reporter, cycloheximide protein synthesis inhibition counterscreen. max response, %. hit rate 12% among 300,000. AID 2314; in the data active means max response mostly above about 13%, no sharp cut-off; inactive means mostly below about 14%; further: read at 38.3 µM for the half of the compounds with a filed dose
NS1 function inh = inhibitors of influenza NS1 protein function. Potency, µM (highest dose often 46.1 µM). AID 2326. hit rate 0.4% among 270,000; calls by dose curve; further: actives are rising curves; nearly all actives have a fitted effect of over 50% in size
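Read-out: OD600 growth recovery of NS1-expressing budding yeast. Cells grown overnight at 30C in -URA glucose medium, washed, resuspended and diluted 1:100 in 2% galactose assay medium, pH 6.0. Same strain lacking NS1 served as positive control.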
SARS PLpro yeast = blocks SARS-CoV papain-like protease in a yeast assay; Potency, µM (titrated, usually from 32.9 µM), most hits filed as activators; AID 485353; S. cerevisiae expressing SARS-CoV PLpro, growth rescue; hit rate 0.19% among 330,000; calls by dose curve; further: nearly all actives have a fitted effect of over 55% in size
Pf growth 96h = P. falciparum growth inhibition at 96 hour, primary screen for plastid delayed-death inhibitors; hit rate 6.9% among 320,000; Potency, µM (highest dose often 28.7 µM), actives largely listed as inhibitors; P. falciparum luciferase reporter growth, 96 h
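Delayed-death screen, second-generation endpoint: infected erythrocytes, 2% hematocrit, 0.05% parasitemia final; 96 hours at 37 C, 5% CO2; luciferase detection reagent; luminescence decrease equals reduced growth.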
Hits are given with their value; . = inactive; ? = inconclusive; / = no result given; [ ] = dose if it differs, or a comment. Unless noted, the call rests on the fitted dose curve; in most records, active means well fitted inhibition curve with a large enough effect; inconclusive means small, poorly fitted or top-dose-only effect, or another doubt; inactive means no such curve, though single readings can be large or run the other way.

SMILES	Pf growth 48h	Shiga inhibitor	CHX counter	NS1 function inh	SARS PLpro yeast	Pf growth 96h
Cc1[nH][nH]c(=O)c1C(c1cc([N+](=O)[O-])ccc1O)c1c(C)[nH][nH]c1=O	?	.	.	.	.	.
COc1cc(C2CC(=O)Oc3c(C(CCN4CCOCC4)c4ccc(N(C)C)cc4)c(OC)cc(OC)c32)cc(OC)c1OC (stereo not drawn)	11.7µM	.	.	.	.	?
C/C(=C1/C(=O)N(c2ccc([N+](=O)[O-])cc2)N=C1c1ccccc1)N(C)C	.	.	25	.	.	.
N#Cc1nc(COc2ccccc2F)oc1NCc1ccc(F)cc1	/	64.5	35.3	.	.	.
CC(C)[C@H](NC(=O)c1ccc(Cl)cc1)C(=O)OCC(=O)N1CCN(c2ccccc2)CC1	/	/	/	/	.	/
O=C(CSCc1ccc(Cl)cc1)Nc1ccc(S(=O)(=O)N2CCCCCC2)cc1	?	.	.	.	.	13µM
CN(C)c1ccc(C(=O)OCC(=O)NCCNC(=O)COC(=O)c2ccc(N(C)C)cc2)cc1	.	70.6	30.3	.	?	.
CCOc1ccc(S(=O)(=O)N2CCCCC2)cc1NC(=O)CC1OC(=O)c2ccccc21 (stereo not drawn)	.	/	/	/	.	.
O=C(c1ccco1)N1CCN(C/C=C/c2ccccc2)CC1	.	.	.	.	?	.
Cc1noc(C)c1COc1ccc(C(=O)NCc2ccccn2)cc1	.	.	.	.	.	9.3µM
CCOC(=O)c1ccc2c(c1)nc(SCC(=O)N1CCCCC1)n2CC	.	.	.	.	.	12µM
NC(=O)c1ccccc1OCc1nc2ccccc2s1	.	97.3	33.6	.	.	.
CC1=CC(C)(C)N2C(=O)C3(C(C#N)=C(N)OC4=C3C(=O)CC(C)(C)C4)c3c(C)c(C)cc1c32 (stereo not drawn)	/	.	.	.	?	4.1µM
Cc1cc(C)cc(NC(=O)CCNS(=O)(=O)c2cc(Br)cnc2N)c1	.	.	.	.	.	?
Cc1cc(Cl)c2oc(C(=O)N(C)CCCCN3CCOCC3)c(C)c2c1	.	.	.	.	.	?
COCC(C)n1c(C)cc(C(=O)CN2C(=O)NC(Cc3c[nH]c4ccccc34)C2=O)c1C (stereo not drawn)	/	.	.	.	.	5.2µM
CCOc1ccc(NC(=O)c2ccc3c(c2)OCCO3)cc1S(=O)(=O)N(CC)CC	13.1µM	/	/	/	.	13.1µM
CC(=O)c1cccc(NC(=S)NC(=O)c2ccccc2C)c1	.	.	.	.	.	.
Cc1cc(C2N=C(N)Nc3nc4ccccc4n32)c(C)n1-c1ccccc1Cl (stereo not drawn)	/	.	.	?	.	.
Cn1c(SCC(=O)NC2CCCC2)nnc1-c1ccco1	.	.	.	.	.	.
Cc1ccccc1NC(=O)Nc1cnccn1	.	.	.	.	?	.
O=C(NCC1CCOCC1)C1CCC(=O)N(Cc2cccc(C(F)(F)F)c2)C1 (stereo not drawn)	.	.	.	.	.	?
CC1(C)CC(=O)C(N=Nc2ccc(OC(F)F)cc2)=C(O)C1	.	78.7	56.9	/	.	.
O=C(NCc1ccc(Cl)cc1Cl)C1CCN(S(=O)(=O)c2ccc3c(c2)OCCCO3)CC1	.	.	18.7	.	.	?
CCC(OC(=O)c1cccs1)C(=O)NCc1ccc(C)cc1 (stereo not drawn)	.	.	.	.	.	?
SMILES	Pf growth 48h	Shiga inhibitor	CHX counter	NS1 function inh	SARS PLpro yeast	Pf growth 96h
O=C(O)CSCc1cnn(-c2ccccc2)c1-n1cccc1	10µM	.	.	.	.	.
Cc1ccc(Nc2nc3ccccc3o2)cc1F	/	.	38	.	.	.
O=C1/C(=C/c2ccncc2)SC(=S)N1Nc1ccccc1	8.3µM	.	.	.	.	9.3µM
COc1ccc(-c2cc(CNS(=O)(=O)c3ccccc3)on2)cc1	.	.	.	/	.	.
CC(CCn1cccn1)NC(=O)c1cc(COc2ccc(F)cc2F)on1 (stereo not drawn)	.	.	.	.	.	?
O=S(=O)(NCCCSc1ccccc1)c1ccccc1F	.	.	.	.	.	.
C=CCn1c(=N)c(C(=O)NCCCOC)cc2c(=O)n3cc(C)ccc3nc21	.	.	.	.	.	7.38µM
CC(C)(C)NC(=O)[C@@H]1C[C@@H]2CCCC[C@@H]2CN1C[C@@H](O)[C@H](Cc1ccccc1)NC(=O)[C@H](CC(N)=O)NC(=O)c1ccc2ccccc2n1	?	.	.	.	.	15µM
CC(=O)c1ccc(OCC(=O)NC2CCCN(Cc3ccccc3F)C2)cc1 (stereo not drawn)	?	.	.	.	.	?
CCCCN(CC)S(=O)(=O)N1CCC(C(=O)NCc2ccc(F)cc2)CC1	.	.	.	.	.	.
O=C(COc1ccc(F)cc1)N(Cc1ccco1)C1CCS(=O)(=O)C1 (stereo not drawn)	.	.	.	.	.	?
CN(Cc1cccc2cnccc12)C(=O)CCc1nnc(CCc2ccccc2)o1	?	47.2	36.6	.	.	?
O=C(CCN1C(=O)[C@@H]2Cc3ccccc3CN2C1=O)NCc1ccc(Cl)cc1	.	.	.	.	.	?
CCC(=O)Nc1nnc(CSCc2ccccc2)s1	.	.	.	.	.	.
Cc1ccc(CNC(=O)CN(c2ccc(C(C)C)cc2)S(=O)(=O)c2c(C)noc2C)cc1	.	.	.	.	.	10µM
Cc1cc(Cl)ccc1OCC(=O)NN1C(=O)C2C3C=CC(C3)C2C1=O (stereo not drawn)	.	.	.	/	.	.
Cc1ccc(C2=Nc3ccccc3N=C(C(Cl)Cl)C2)cc1	.	123	41	/	.	.
Cc1cc(NC(=O)CSc2ncnc3sccc23)no1	?	.	.	/	.	.
Cc1cccc2cc(C3CC(c4ccco4)=NN3S(=O)(=O)c3ccccc3)c(Cl)nc12 (stereo not drawn)	?	86	36	.	.	?
CCN(CC)c1ccc(/C=N/NC(=O)c2cccc(S(=O)(=O)Nc3ccccc3OC)c2)cc1	?	.	.	.	.	.
Cc1[nH]c2ccccc2c1/C=N/NC(=O)c1cc(-c2ccccc2)n[nH]1	?	.	.	.	.	?
COC(=O)c1cccc(NC(=O)CCc2ccccc2)c1	.	57	58	.	.	.
CC(=O)N(C(C)=O)S(=O)(=O)c1ccc(N=NN2CCCCC2)cc1	.	.	.	.	.	.
Cc1noc(-c2ccc(Cl)cc2)c1C(=O)O/N=C(\N)c1ccc(C(C)(C)C)cc1	?	.	.	.	.	?
Cc1oc(-c2ccc3c(c2)OCCO3)cc1C(=O)NC(CCC(=O)O)C(=O)O (stereo not drawn)	.	.	27	.	.	.
Cc1ccc(N=Nc2c(C)[nH]n(-c3ccccc3)c2=O)cc1Br	.	.	.	.	.	.
